Results reported in PubChem BioAssay AID1159580 (chemical genetic matrix, 2015).
The whole screen tested about 5,500 compounds, of which about 2,000 (36%) were called active. About 18% were inconclusive and are not listed. Cut-off read from the data, not from the text of the source: active = normalized growth mostly below about 0.91 (no sharp cut-off); inconclusive = no clear call, values can overlap the other calls; inactive = mostly above about 0.92. This is one part of the list.

Experiment: chemical genetic growth profiling, strain panel (AID 1159580);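 note: tested at 20 µM; growth read once vehicle control cultures reached saturation at 30 °C; 1 = growth at the plate median or of vehicle wells; lower values mean less growth of the strain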
Conditions: growth OD

Measured: normalized growth

COC(=O)C(C)c1ccc(C(=O)c2cccs2)cc1 (configuration not stated)
inactive: S. cerevisiae deletion strains, locus YJR075W, strain HOC1, stronger effect = lower value 1.07 | S. cerevisiae deletion strains, locus YKL009W, strain mrt4, stronger effect = lower value 0.905 | S. cerevisiae deletion strains, locus YKL068W, stronger effect = lower value 0.967 | S. cerevisiae deletion strains, locus YKL085W, strain MDH1 (second series), stronger effect = lower value 0.941 | S. cerevisiae deletion strains, locus YKL085W, strain MDH1, stronger effect = lower value 0.941 | S. cerevisiae deletion strains, locus YKL160W, strain elf1, stronger effect = lower value 1 | S. cerevisiae deletion strains, locus YKL190W, strain CNB1, stronger effect = lower value 0.997 | S. cerevisiae deletion strains, locus YKR001C, strain vps1, stronger effect = lower value 0.936 | S. cerevisiae deletion strains, locus YKR026C, strain gcn3, stronger effect = lower value 1 | S. cerevisiae deletion strains, locus YKR091W, strain srl3, stronger effect = lower value 1.01 | S. cerevisiae deletion strains, locus YLL001W, strain dnm1, stronger effect = lower value 1.01 | S. cerevisiae deletion strains, locus YLL026W, stronger effect = lower value 1.01 | S. cerevisiae deletion strains, locus YLL041C, strain sdh2, stronger effect = lower value 1.01 | S. cerevisiae deletion strains, locus YLR027C, strain aat2, stronger effect = lower value 1.01 | S. cerevisiae deletion strains, locus YLR039C, strain RIC1, stronger effect = lower value 0.862 | S. cerevisiae deletion strains, locus YLR058C, strain SHM2, stronger effect = lower value 0.989 | S. cerevisiae deletion strains, locus YLR102C, strain apc9, stronger effect = lower value 0.966 | S. cerevisiae deletion strains, locus YLR113W, strain HOG1, stronger effect = lower value 0.943 | S. cerevisiae deletion strains, locus YLR221C, strain rsa3, stronger effect = lower value 0.978 | S. cerevisiae deletion strains, locus YLR258W, strain gsy2, stronger effect = lower value 1.02 | S. cerevisiae deletion strains, locus YLR262C, strain YPT6 (second series), stronger effect = lower value 0.998 | S. cerevisiae deletion strains, locus YLR262C, strain YPT6, stronger effect = lower value 0.842 | S. cerevisiae deletion strains, locus YLR268W, strain sec22, stronger effect = lower value 0.956 | S. cerevisiae deletion strains, locus YLR320W, strain mms22, stronger effect = lower value 1.01 | S. cerevisiae deletion strains, locus YLR330W, strain CHS5, stronger effect = lower value 0.979 | S. cerevisiae deletion strains, locus YLR342W, strain FKS1 (second series), stronger effect = lower value 0.881 | S. cerevisiae deletion strains, locus YLR342W, strain FKS1, stronger effect = lower value 1.02 | S. cerevisiae deletion strains, locus YLR357W, strain rsc2, stronger effect = lower value 1.02 | S. cerevisiae deletion strains, locus YLR370C, strain arc18, stronger effect = lower value 1.01 | S. cerevisiae deletion strains, locus YLR371W, strain rom2, stronger effect = lower value 0.958 | S. cerevisiae deletion strains, locus YLR384C, strain iki3, stronger effect = lower value 1.01 | S. cerevisiae deletion strains, locus YLR418C, strain cdc73, stronger effect = lower value 1.06 | S. cerevisiae deletion strains, locus YML016C, strain PPZ1, stronger effect = lower value 0.993 | S. cerevisiae deletion strains, locus YML032C, strain rad52, stronger effect = lower value 0.934 | S. cerevisiae deletion strains, locus YML120C, strain ndi1, stronger effect = lower value 1.01 | S. cerevisiae deletion strains, locus YML124C, strain tub3, stronger effect = lower value 0.958 | S. cerevisiae deletion strains, locus YMR058W, strain fet3, stronger effect = lower value 1.01 | S. cerevisiae deletion strains, locus YMR078C, strain ctf18, stronger effect = lower value 0.934 | S. cerevisiae deletion strains, locus YMR125W, strain sto1, stronger effect = lower value 1.02 | S. cerevisiae deletion strains, locus YMR129W, stronger effect = lower value 1.01 | S. cerevisiae deletion strains, locus YMR205C, strain PFK2, stronger effect = lower value 1.01 | S. cerevisiae deletion strains, locus YMR223W, strain ubp8, stronger effect = lower value 0.913 | S. cerevisiae deletion strains, locus YMR231W, strain pep5, stronger effect = lower value 0.996 | S. cerevisiae deletion strains, locus YMR263W, strain SAP30, stronger effect = lower value 1.01 | S. cerevisiae deletion strains, locus YMR307W, strain GAS1, stronger effect = lower value 0.973 | S. cerevisiae deletion strains, locus YNL067W, strain RPL9B, stronger effect = lower value 0.988 | S. cerevisiae deletion strains, locus YNL071W, strain lat1, stronger effect = lower value 1.01 | S. cerevisiae deletion strains, locus YNL128W, strain TEP1, stronger effect = lower value 1.03 | S. cerevisiae deletion strains, locus YNL153C, strain GIM3, stronger effect = lower value 1.02 | S. cerevisiae deletion strains, locus YNL183C, strain NPR1, stronger effect = lower value 0.912 | S. cerevisiae deletion strains, locus YNL209W, strain ssb2, stronger effect = lower value 1.01 | S. cerevisiae deletion strains, locus YNL233W, strain BNI4, stronger effect = lower value 1.01 | S. cerevisiae deletion strains, locus YNL248C, strain rpa49, stronger effect = lower value 1 | S. cerevisiae deletion strains, locus YNL250W, strain rad50, stronger effect = lower value 0.976 | S. cerevisiae deletion strains, locus YNL271C, strain bni1, stronger effect = lower value 0.939 | S. cerevisiae deletion strains, locus YNL298W, strain CLA4, stronger effect = lower value 0.932 | S. cerevisiae deletion strains, locus YNL322C, strain KRE1 (second series), stronger effect = lower value 1.01 | S. cerevisiae deletion strains, locus YNL322C, strain KRE1, stronger effect = lower value 0.991 | S. cerevisiae deletion strains, locus YNR049C, strain mso1, stronger effect = lower value 1.02 | S. cerevisiae deletion strains, locus YNR052C, strain pop2, stronger effect = lower value 0.945 | S. cerevisiae deletion strains, locus YOL006C, strain TOP1, stronger effect = lower value 0.921 | S. cerevisiae deletion strains, locus YOL012C, strain htz1 2.2 | S. cerevisiae deletion strains, locus YOL147C, strain pex11, stronger effect = lower value 0.97 | S. cerevisiae deletion strains, locus YOR001W, strain rrp6, stronger effect = lower value 0.983 | S. cerevisiae deletion strains, locus YOR061W, strain CKA2, stronger effect = lower value 0.985 | S. cerevisiae deletion strains, locus YOR069W, strain VPS5, stronger effect = lower value 0.986 | S. cerevisiae deletion strains, locus YOR070C, strain gyp1, stronger effect = lower value 1.01 | S. cerevisiae deletion strains, locus YOR080W, strain dia2, stronger effect = lower value 1.02 | S. cerevisiae deletion strains, locus YOR083W, strain WHI5, stronger effect = lower value 1 | S. cerevisiae deletion strains, locus YOR106W, strain vam3, stronger effect = lower value 0.995 | S. cerevisiae deletion strains, locus YOR136W, strain idh2, stronger effect = lower value 0.959 | S. cerevisiae deletion strains, locus YOR144C, strain elg1, stronger effect = lower value 0.96 | S. cerevisiae deletion strains, locus YOR231W, strain MKK1, stronger effect = lower value 0.954 | S. cerevisiae deletion strains, locus YOR265W, strain rbl2, stronger effect = lower value 1 | S. cerevisiae deletion strains, locus YOR270C, strain vph1, stronger effect = lower value 0.969 | S. cerevisiae deletion strains, locus YOR290C, strain snf2, stronger effect = lower value 1 | S. cerevisiae deletion strains, locus YOR316C, strain cot1, stronger effect = lower value 0.97 | S. cerevisiae deletion strains, locus YPL051W, strain arl3, stronger effect = lower value 1 | S. cerevisiae deletion strains, locus YPL055C, strain LGE1, stronger effect = lower value 1.04 | S. cerevisiae deletion strains, locus YPL078C, strain atp4, stronger effect = lower value 1.01 | S. cerevisiae deletion strains, locus YPL106C, strain sse1, stronger effect = lower value 1.01 | S. cerevisiae deletion strains, locus YPL240C, strain hsp82, stronger effect = lower value 1.02 | S. cerevisiae deletion strains, locus YPL241C, strain CIN2, stronger effect = lower value 0.995 | S. cerevisiae deletion strains, locus YPL256C, strain CLN2, stronger effect = lower value 0.962 | S. cerevisiae deletion strains, locus YPR119W, strain clb2, stronger effect = lower value 0.971 | S. cerevisiae deletion strains, locus YPR141C, strain kar3, stronger effect = lower value 0.968 | S. cerevisiae deletion strains, locus YPR163C, strain tif3, stronger effect = lower value 0.95 | S. cerevisiae deletion strains, locus YPR167C, strain met16, stronger effect = lower value 0.967 | S. cerevisiae deletion strains, strain wtn01, stronger effect = lower value 0.982 | S. cerevisiae strains, strain wild type, stronger effect = lower value 0.983
active: S. cerevisiae deletion strains, locus YNL307C, strain MCK1, stronger effect = lower value 0.819 | S. cerevisiae deletion strains, locus YOR184W, strain ser1, stronger effect = lower value 0.747
